Measurements from the supplement of paper PMC3334620.
Over roughly 33,000 sequences, “E-score (-0.5 to 0.5)” has its median near -0.04; the highest 2% begin near 0.36. This is one part of a sample in which the highest values are shown more often than they occur.

molecular target: T1, Hmlalpha2 (UniProt P0CY09); experiment: PBM E-score (8-mer binding enrichment) (E-score (-0.5 to 0.5)); higher = stronger / more preferred TF binding; conditions: protein concentration: 200 nM; construct: GST-full length
T1 sequence: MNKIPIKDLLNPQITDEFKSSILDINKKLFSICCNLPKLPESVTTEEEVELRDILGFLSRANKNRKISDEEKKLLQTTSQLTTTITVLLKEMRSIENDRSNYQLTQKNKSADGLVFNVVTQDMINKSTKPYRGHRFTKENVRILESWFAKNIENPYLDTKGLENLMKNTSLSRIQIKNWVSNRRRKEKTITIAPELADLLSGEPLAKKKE
Description: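 Universal 'all 10-mer' protein binding microarrays (Agilent AMADID 015681) probed with GST-tagged S. cerevisiae TFs (full-length or DBD) made by in vitro transcription/translation (PURExpress), about 100-200 nM. Bound TF was detected with fluorescent anti-GST. Each ungapped 8-mer (which stands for itself and its reverse complement) is scored by the PBM enrichment score (E-score), a modified Wilcoxon-Mann-Whitney statistic from -0.5 to +0.5, computed with the Universal PBM Analysis Suite. Scale: above 0.35 generally sequence-specific binding.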

Sequence	PBM E-score
CCCTTAAC	-0.0469
CGGAGGGC	-0.293
GCGTAAAC	0.404
CTACTACA	0.304
GGTGTGCA	-0.155
CCTATGTA	0.433
ACGCGTAC	0.345
AGGTGTTA	0.256
AACACGAT	0.439
GCATTGAC	0.0683
ATTTAACA	0.429
ATTGTATA	0.171
AGCATGTC	0.267
ACCATGGT	-0.0519
AACCTCTC	-0.275
AAGCCAAC	0.00741
CCAGGCAG	-0.272
ATGTGTAA	0.452
GAGGTAAA	0.228
CGCGTTAA	0.427
AATGTACA	0.366
ATATAATA	0.199
TCGGAGCA	-0.279
CATCGGTA	-0.217
AGGTAATG	0.226

Sequence	PBM E-score
ACATGGTC	0.308
CCATGCTC	-0.13
ATGTTGTG	0.362
AATACATG	0.482
AACATTGC	0.191
ACCGCTGG	-0.228
GCGCGTGA	0.134
CCATGAGG	-0.313
GATTACCC	0.109
ATTTCTAC	0.234
TAGTAAAA	0.306
ATTTTTAC	0.368
ACGTGTGC	0.172
CGCGTTAC	0.212
CAACATAA	0.359
CCACGCAC	-0.0131
AACACGTG	0.348
TACACACA	0.43
AAGTGTAA	0.156
CATGTTAG	0.422
GCGTGGTA	0.0607
GGTCCCTA	-0.0695
ACACGGTG	0.392
CAGGAGCC	-0.225
GCCTTGTA	0.33

Sequence	PBM E-score
ATTCACAA	0.232
GTTTTACA	0.408
CTCAGAGA	-0.0918
ACAACAAG	0.298
TACGGCCA	-0.262
CGTTAACA	0.34
GATAACAC	0.39
GACAACAC	0.319
CCCGGTTC	-0.22
CGTCCTAA	-0.108
ACCACGGT	-0.134
TAAGCAGA	0.00375
ATGTATAA	0.395
AACTGCAC	0.0702
TCTTAAGA	-0.132
AACGTGTC	0.263
ACGCCGAG	-0.0454
AACATACT	0.255
TCATCCCA	-0.231
AATTACGT	0.382
ATACTCCG	-0.0161
ACCATGTC	0.296
CTGTAAAA	0.359
CCATGCGG	-0.12
GGGTAAAA	0.185

Sequence	PBM E-score
CTGGGGGA	-0.422
AACACGTA	0.41
ATGGAGAG	-0.115
CTTACACA	0.408
ATGTGTTA	0.429
TACGTCGA	0.0708
ACCTGAGG	-0.266
GATGTGTA	0.38
CTACACAC	0.391
TGTAGGAA	0.226
GATTTTGA	0.12
CCAACCTC	-0.128
AGTACACC	0.115
CCACCAGG	-0.268
CCAACACG	0.375
CACATGAA	0.237
GTTGTGCA	-0.00044
CAGCGACG	-0.0401
AGACGCCG	-0.154
CCTCTTCG	-0.127
AAGCATGC	0.117
ATATCACC	0.0884
AGTTACAG	0.0744
GGTGTTAA	0.361
ATCTTGTG	-0.0105

Sequence	PBM E-score
AGTAACTA	0.213
GGTAAGCA	-0.0728
CTGTCAAA	0.18
GCATGACC	-0.191
GCGTGTCA	0.382
GTCGTGTA	0.464
ATGTTGTA	0.406
ATCAACAT	0.44
GATGTAGA	0.314
ACACGAAT	0.356
AACCATGC	-0.0458
GCACGATA	0.154
AAAACATT	0.242
GTGCGTGA	0.192
ATACGCAA	0.347
GCAATCTA	0.119
AACGTGTG	0.233
ATTATGTC	0.164
ACTGTCGC	-0.165
GCGTAAGA	0.249
CTACACCA	0.165
ATATGCTG	-0.0833
AATGATAT	0.0696
CTTGTGAA	0.182
CCAAGTCC	-0.309

Sequence	PBM E-score
AGATTGTG	0.0599
AGACGCCT	-0.0767
GGTTTATA	0.101
CCGCTCCC	-0.362
AGTAGAGG	-0.226
TATGTAGA	0.424
ATGTGTGC	-0.0456
CTTAACCC	-0.0467
TATTAAAA	0.24
ATCGCTCG	-0.128
ATTGAGCA	0.0182
GTATTATA	0.318
AATGTTGA	0.256
AGCACCCA	-0.176
CTTGTATC	0.264
CATTTACG	0.303
ATGTTTGC	0.166
ACGTAAGC	0.0597
TCGTTGCA	0.0513
CCACGACG	-0.097
AACAACAC	0.375
GTATAATA	0.368
AAACGGTG	0.0442
CCATTAAG	-0.0773
AGACTCGA	-0.211

Sequence	PBM E-score
GTTTCAGA	-0.0374
CTTGTTCC	-0.0361
CGGTGGAC	-0.136
CTACATCA	0.222
CTTATGTC	0.117
CAACTAAA	0.176
ATGCACAC	0.106
CGTGTGTC	0.2
CATACACA	0.336
TAAGCGCA	0.0443
TGTAAGAA	0.391
AATCGTGC	0.151
GCTCAGAA	-0.0102
AGGTAATA	0.139
AAGTAAAG	0.0486
TGAATAAA	0.245
CTGCCTTA	-0.206
CAACATGC	0.398
TCATGAGA	0.0706
GTACAGAC	0.17
AAGCATGT	0.377
ACTCTACC	-0.0519
ATAAACAT	0.383
GGTAATAC	0.173
ATAATACG	0.239

Sequence	PBM E-score
ATTCAACA	0.352
ATGTTTTA	0.422
CCTATGTC	0.0957
CTCGAGTC	-0.178
GGAAAAAC	0.0566
CTAGACGA	-0.137
CACAAAGG	-0.0549
ATGTAACG	0.362
TCGTTAAA	0.126
AGATATAA	0.127
ACCGAGGC	-0.359
CATCAACC	0.0266
CTACAGAG	0.184
CCCTTAGA	-0.353
AATAACAC	0.396
GCGTGTAA	0.486
AACAACCG	0.156
CACATCCC	-0.0137
AATCGTGT	0.406
ACTACCGA	-0.12
CTTCAACA	0.341
TCAGCGGA	-0.169
GCTTAACC	-0.00807
AACAACAG	0.108
CCGTAATC	-0.00299

Sequence	PBM E-score
GCGAAACC	0.104
ACAAAGGG	-0.0246
CCATTCGA	-0.0609
GTTTCCCA	-0.0865
CCGCGTAC	0.266
TATCTACA	0.371
TGTACAAA	0.422
ACATGGAG	0.262
AACATCTG	0.128
TGTAATAA	0.45
AGTAATCA	0.199
CCATGCTA	0.0439
ACATGTGC	0.352
ATGCTAAT	0.167
GTACGAAC	0.152
ACACACGG	0.277
GTCGCCAC	-0.316
GAATAACA	0.39
ACACCCAG	0.0143
CTTGAATC	-0.0387
ACGATTTA	0.244
ATACATCG	0.299
TCACACCA	-0.0124
